Avidin fluor = compound fluoresces at 488/530 nm on avidin beads. hit rate 0.38% among 220,000. compound fluorescence 488/530 nm, flow cytometry; active compounds read high. fluorescence (KMESF) at 10 µM. AID 1775; in the data active means fluorescence above about 47
RGS16-Gao = modulates binding between human RGS16 and Galphao; O15492+P09471; bead-based flow cytometry RGS16-Galphao binding, fluorescence; actives lie on both sides; binding response (% of control), % at 10 µM; hit rate 0.38% among 220,000; AID 1441;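 further: Galphao activated by GDP with aluminum fluoride before binding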
Target sequence (O15492 whole entry, looked up): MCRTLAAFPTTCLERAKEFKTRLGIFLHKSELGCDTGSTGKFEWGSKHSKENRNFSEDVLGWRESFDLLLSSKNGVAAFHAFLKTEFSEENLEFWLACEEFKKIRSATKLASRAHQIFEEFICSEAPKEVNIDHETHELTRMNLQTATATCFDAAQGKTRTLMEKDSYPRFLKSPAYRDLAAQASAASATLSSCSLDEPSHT
Target sequence (P09471 whole entry, looked up): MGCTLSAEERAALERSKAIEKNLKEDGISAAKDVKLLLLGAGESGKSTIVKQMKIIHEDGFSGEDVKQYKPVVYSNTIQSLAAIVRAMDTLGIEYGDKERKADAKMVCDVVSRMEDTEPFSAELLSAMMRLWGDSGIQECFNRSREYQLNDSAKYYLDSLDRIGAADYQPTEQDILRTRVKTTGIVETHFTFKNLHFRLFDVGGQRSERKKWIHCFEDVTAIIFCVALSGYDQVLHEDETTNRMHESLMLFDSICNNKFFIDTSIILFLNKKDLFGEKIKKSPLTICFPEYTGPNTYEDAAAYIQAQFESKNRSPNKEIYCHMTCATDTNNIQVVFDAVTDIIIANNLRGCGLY
GSH bead fluor = GSH bead compound fluorescence profile; GSH beads flow cytometry, compound fluorescence 488/530 nm; active compounds read high; fluorescence (KMESF) at 10 µM; hit rate 0.25% among 190,000; AID 1776; in the data active means fluorescence above about 89;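 further: glutathione beads carrying GST-tagged Bcl family fusion proteins plus one bare bead set; values are compound well signal with DMSO vehicle wells as background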
RGS8-Gao = regulators of human RGS8-Galphao interaction; multiplexed bead flow cytometry, RGS8-Galphao binding; actives lie on both sides; response (percent of control binding), % at 10 µM; hit rate 0.34% among 220,000; AID 1423; in the data active means response below about 60% or above about 140%; inactive means in between;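 further: Galphao activated as the GDP aluminium fluoride complex binding bead-coupled RGS8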
Target sequence (P09471 whole entry, looked up): as above
RGS7-Gao reg = human RGS7-Galphao interaction regulation; P09471; binding response (% of control), % at 10 µM; Multiplexed bead flow cytometry, RGS7-Galphao binding; actives lie on both sides; hit rate 0.35% among 220,000; AID 1439; in the data active means binding response below about 49% or above about 150%; inconclusive means no clear call, values can overlap the other calls; inactive means in between;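 further: fluorescent Galphao held in activated GDP-AlF4 state binding bead-coupled RGS7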
RGS4-Gao reg = modulates binding of RGS4 to human Galphao | P09471 | Multiplexed bead flow cytometry; actives lie on both sides | binding response (% of control), % at 10 µM | hit rate 0.33% among 220,000; in the data active means binding response below about 49% or above about 150%; inactive means in between;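 further: fluorescent Galphao activated with aluminum fluoride binding bead-coupled RGS4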
RGS4-Gao HTS = regulators of human RGS4-Galphao interaction; shares compounds with RGS16-Gao; multiplexed bead flow cytometry, RGS–Galpha-o binding; RGS4–Galpha-o binding response, % at 10 µM; hit rate 99% among 1,600; AID 1504;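 further: fluorescently labeled Galpha-o bound to GDP with aluminium fluoride binding biotinylated RGS beads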
Avidin counter = biotin-avidin bead binding disruption counter-screen. shares compounds with RGS16-Gao. streptavidin beads, fluorescein-biotin binding, flow cytometry. inhibition, % at 10 µM. 1,700 tested, under 10 active. AID 1783;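 active means inhibition above 50%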;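 further: median green fluorescence of gated singlet beads compared with DMSO control wells; 0% = DMSO wells and 100% = complete loss of bead fluorescence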
RGS8-Gao confirm = confirmation of regulators of human RGS8-Galphao interaction. shares compounds with RGS16-Gao. bead-based flow cytometry RGS8-Galphao binding, fluorescence; actives lie on both sides. binding response (% of control), % at 10 µM. hit rate 3% among 1,700. AID 1836; in the data active means binding response below about 72% or above about 130%; inactive means in between;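 further: Galphao activated as GDP AlF4 complex before binding bead RGS8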
RGS7-Gao confirm = RGS7-Galphao interaction regulation, single point confirmation; shares compounds with RGS16-Gao; bead-based flow cytometry RGS7-Galphao binding; actives lie on both sides; response (percent of control binding), % at 10 µM; hit rate 7.8% among 1,700; in the data active means response below about 75% or above about 130%; inactive means in between;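 further: fluorescent Galphao activated with GDP and aluminum fluoride binding bead-coupled RGS7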
RGS16-Gao single = RGS16-Galphao interaction regulation, single point confirmation; bead-based flow cytometry, RGS16-Galphao binding; actives lie on both sides; response (% of control binding), % at 10 µM; hit rate 4% among 1,700; shares compounds with RGS16-Gao; in the data active means response below about 74% or above about 130%; inactive means in between;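 further: Galphao activated as the GDP aluminium fluoride complex binding bead-coupled RGS16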
RGS4-Gao confirm = RGS4-Galphao interaction regulation, single point confirmation; shares compounds with RGS16-Gao; binding response (% of control), % at 10 µM; hit rate 4% among 1,700; RGS4-Galphao binding, multiplexed bead flow cytometry; actives lie on both sides; in the data active means binding response below about 74% or above about 130%; inactive means in between
RGS19-Gao conf = confirmation of regulators of human RGS19-Galphao interaction. hit rate 5% among 1,700. shares compounds with RGS16-Gao. response (percent of control binding), % at 10 µM. bead-based flow cytometry RGS19-Galphao binding; actives lie on both sides; in the data active means response below about 50% or above about 160%; inactive means in between;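 further: 100% = no compound control and 0% = blank background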
Numbers without * were called inactive; [ ] = another dose, or the depositor's remark. Compounds with a hit are over-represented: about 1.2% of the library has one in this group of screens. Unless noted, how the calls were made is not given here.

Results for Cc1c(NC(=O)CNCc2ccc3c(c2)OCO3)c(=O)n(-c2ccccc2)n1C ?
Avidin fluor: 8; RGS16-Gao: 106; RGS8-Gao: 105; RGS7-Gao reg: inconclusive; RGS4-Gao reg: 101

What do the screens show for `Cc1c(/C=N/NC(=O)c2cccnc2)c2ccccc2n1Cc1ccccc1`?
Avidin fluor: 8; RGS16-Gao: 115.5; GSH bead fluor: 22; RGS8-Gao: 105.6; RGS7-Gao reg: 154.2*[activator]; RGS4-Gao reg: 120.2; RGS4-Gao HTS: 120.2*; Avidin counter: 3.2; RGS8-Gao confirm: 103.1; RGS7-Gao confirm: 124.4; RGS16-Gao single: 106.3; RGS4-Gao confirm: 114.2; RGS19-Gao conf: 110.7

Results for COCCCNC(=O)c1c(NC(=O)C2COc3ccccc3O2)sc2c1CCCC2 (stereo not drawn) ?
Avidin fluor: 1; RGS16-Gao: 9.7; GSH bead fluor: 33; RGS8-Gao: 84.3; RGS7-Gao reg: 100.2; RGS4-Gao reg: 93.2

What do the screens show for `CCn1ccnc1CN1CCN(CCC(C)C)C(CCO)C1` (stereo not drawn)?
Avidin fluor: 13; RGS16-Gao: 118.1; GSH bead fluor: 18; RGS8-Gao: 108.5; RGS7-Gao reg: 106.2; RGS4-Gao reg: 107.1

What do the screens show for `O=C(c1cc2c(s1)-c1ccccc1S(=O)(=O)C2)N1CCN(Cc2ccccc2)CC1`?
Avidin fluor: 151*; RGS16-Gao: 106.9; GSH bead fluor: 19; RGS8-Gao: 92.8; RGS7-Gao reg: 276.5*[activator]; RGS4-Gao reg: 132.3; RGS4-Gao HTS: 132.3*; Avidin counter: 0.0; RGS8-Gao confirm: 101.5; RGS7-Gao confirm: 96.8; RGS16-Gao single: 103.2; RGS4-Gao confirm: 101.4; RGS19-Gao conf: 101.0

What do the screens show for `C/C(=N\NC(=O)c1cc(C(C)C)[nH]n1)c1ccco1`?
Avidin fluor: 3; RGS16-Gao: 190.4*[activator]; GSH bead fluor: 7; RGS8-Gao: 125.8; RGS7-Gao reg: 105.9; RGS4-Gao reg: 101.9; RGS4-Gao HTS: 101.9*; Avidin counter: 1.6; RGS8-Gao confirm: 101.0; RGS7-Gao confirm: 101.8; RGS16-Gao single: 100.6; RGS4-Gao confirm: 99.8; RGS19-Gao conf: 107.8

What do the screens show for `CCOC(=O)C1CCCN(C(=O)C(C)Oc2ccc(Cl)cc2Cl)C1` (stereo not drawn)?
Avidin fluor: 7; RGS16-Gao: 104.7; GSH bead fluor: 38; RGS8-Gao: 102.4; RGS7-Gao reg: 101.5; RGS4-Gao reg: 100.9

How did CCOc1ccc(C2CC(c3cccc(OC)c3)Nc3ncnn32)cc1 (stereo not drawn) do in these assays?
Avidin fluor: 7; RGS16-Gao: 97.3; GSH bead fluor: 20; RGS8-Gao: 96.7; RGS7-Gao reg: 89.4; RGS4-Gao reg: 95.3

How did COCCn1c(-c2ccc(Br)cc2)nc2oc3cc(OC)ccc3c(=O)c2c1=O do in these assays?
Avidin fluor: 7; RGS16-Gao: 99.0; RGS8-Gao: 100.3; RGS7-Gao reg: inconclusive; RGS4-Gao reg: 101.1

What do the screens show for `CCSc1ccccc1C(=O)NCc1cccnc1`?
Avidin fluor: 22; RGS16-Gao: 100.6; GSH bead fluor: 25; RGS8-Gao: 59.0*; RGS7-Gao reg: 81.2; RGS4-Gao reg: 94.1; RGS4-Gao HTS: 94.1*; Avidin counter: -1.4; RGS8-Gao confirm: 99.6; RGS7-Gao confirm: 67.4*; RGS16-Gao single: 90.2; RGS4-Gao confirm: 73.5*; RGS19-Gao conf: 84.6

What do the screens show for `CCN(CC)C(=O)CN1CCN(c2ncccn2)CC1`?
Avidin fluor: 3; RGS16-Gao: 270.8; GSH bead fluor: 31; RGS8-Gao: 142.0*[activator]; RGS7-Gao reg: 122.3; RGS4-Gao reg: 120.2; RGS4-Gao HTS: 120.2*; Avidin counter: 0.1; RGS8-Gao confirm: 99.8; RGS7-Gao confirm: 85.7; RGS16-Gao single: 93.2; RGS4-Gao confirm: 95.6; RGS19-Gao conf: 82.8

What do the screens show for `CN=c1scc(-c2ccc(F)cc2)n1/N=C/c1ccc(O)c(O)c1`?
Avidin fluor: 10; RGS16-Gao: 88.8; GSH bead fluor: 64; RGS8-Gao: 98.0; RGS7-Gao reg: 86.8; RGS4-Gao reg: 86.5

What do the screens show for `CC(=O)N1CCc2c(sc(NC(=O)CN3C(=O)c4ccccc4C3=O)c2C(N)=O)C1`?
Avidin fluor: 6; RGS16-Gao: 150.1; GSH bead fluor: 18; RGS8-Gao: 139.9; RGS7-Gao reg: 156.9*[activator]; RGS4-Gao reg: 145.7; RGS4-Gao HTS: 145.7*; Avidin counter: -0.7; RGS8-Gao confirm: 105.0; RGS7-Gao confirm: 111.6; RGS16-Gao single: 105.9; RGS4-Gao confirm: 109.4; RGS19-Gao conf: 96.9

Results for CC(=O)Nc1nc2c(C)c(Cl)ccc2s1 ?
Avidin fluor: 7; RGS16-Gao: 99.2; RGS8-Gao: 82.4; RGS7-Gao reg: inconclusive; RGS4-Gao reg: 96.4; Avidin counter: 1.6; RGS8-Gao confirm: 103.8; RGS7-Gao confirm: 102.0; RGS16-Gao single: 110.0; RGS4-Gao confirm: 100.9; RGS19-Gao conf: 98.9

How did CCCCCCCCCC(=O)N1c2ccccc2NC(=O)C1CC(=O)Nc1ccc(C(=O)O)cc1 (stereo not drawn) do in these assays?
Avidin fluor: 7; RGS16-Gao: 102.3; RGS8-Gao: 99.2; RGS7-Gao reg: inconclusive; RGS4-Gao reg: 101.6

What do the screens show for `CC1CCCCN1C(=O)Cn1cc(/C=C2/C(=O)Nc3ccccc32)c2ccccc21` (stereo not drawn)?
Avidin fluor: 3; RGS16-Gao: 40.9; GSH bead fluor: 20; RGS8-Gao: 55.3*; RGS7-Gao reg: 44.0*; RGS4-Gao reg: 49.6*; Avidin counter: -0.2; RGS8-Gao confirm: 102.8; RGS7-Gao confirm: 104.1; RGS16-Gao single: 104.2; RGS4-Gao confirm: 104.4; RGS19-Gao conf: 97.7

Results for O=C(Oc1cccc2cccnc12)c1ccco1 ?
Avidin fluor: 7; RGS16-Gao: 93.9; GSH bead fluor: 34; RGS8-Gao: 93.8; RGS7-Gao reg: 95.8; RGS4-Gao reg: 97.1

How did CCN(CC)C(=O)Oc1ccc(Cl)c2cccnc12 do in these assays?
Avidin fluor: 10; RGS16-Gao: 100.2; GSH bead fluor: 29; RGS8-Gao: 102.5; RGS7-Gao reg: inconclusive; RGS4-Gao reg: 101.1
